Compound activity: PubChem, National Center for Advancing Translational Sciences (NCATS)
Rows were chosen to be rich in hits. Some 3.8% of all compounds tested hit in one or more screens of this group.
S2 tox: Viability Counterscreen for Primary qHTS for Inhibitors of ATXN expression. Potency, µM (doses to about 56.7 µM), usual class: cytotoxic. 400,000 tested, 0.49% active. S2 cells (HEK-293 line with an ATXN2-luciferase reporter) viability, CellTiter-Fluor protease fluorescence, 24 h; note: nearly all actives have a fitted effect of over 40% in size
HT1080 IDH1KD tx: qHTS for induction of synthetic lethality in tumor cells producing 2HG: qHTS for the HT-1080-IDH1KD cell line; Potency, µM (doses to about 46.1 µM), hits mostly cytotoxic; HT-1080 IDH1 knockdown viability, ATP luminescence, 48 h; AID 686971, 2013; 360,000 tested, 2% active
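IDH1KD HT-1080 cells, 750/well, RPMI + 5% FBS; compound pinned after 2 h settling; 48 h, 37 °C; CellTiter-Glo luminescence; % activity normalised to DMSO and no-cell wells; curves fitted, classed by r2 and efficacy.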
HepG2 tox: qHTS for Inhibitors of TGF-b: Cytotox Counterscreen | HepG2 CAGA-GFP viability, ATP luminescence, 18 h | Potency, µM (highest dose often 46.1 µM), most hits filed as cytotoxic | 410,000 tested, 0.76% active
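CellTiter-Glo luminescence gave cytotoxicity after 18 hours at 37 degrees C. The cells were HepG2 CAGA-GFP in 1% FBS DMEM, stimulated with 500 pg/mL TGF-beta after compound addition. %Activity was normalised to no-cell wells (complete cell-killing) and DMSO (no toxicity), and curves were fitted and classified.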
TGFb inhibitor: qHTS for Inhibitors of TGF-b. HepG2 CAGA-GFP TGF-b/SMAD3 reporter, GFP fluorescence, 18 h; TGF-beta stimulated, 500 pg/mL final. Potency, µM (doses to about 46.1 µM), actives largely listed as inhibitors. 410,000 tested, 1.2% active. AID 588855, 2011; note: nearly all actives have a fitted effect of over 65% in size
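First, reporter cells (HEPG2 CAGA-GFP) rested 2 h at 37 degrees C. Next, compounds were pinned in and TGF-beta added to 500 pg/mL final. After 18 h, GFP was imaged per cell and summed per well.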
HT1080-NT tox: qHTS for induction of synthetic lethality in tumor cells producing 2HG: qHTS for the HT-1080-NT fibrosarcoma cell line. HT-1080-NT fibrosarcoma viability, CellTiter-Glo ATP luminescence, 48 h. Potency, µM (doses to about 46.1 µM), hits mostly cytotoxic. 360,000 tested, 1.6% active. AID 686970, 2013;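 note: NT is the 2HG producing partner of a matched IDH1 knockdown line; nearly all actives have a fitted effect of over 55% in size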
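A 48-hour cytotoxicity screen used HT-1080-NT cells plated 2 hours before compound delivery. ATP-based CellTiter-Glo luminescence measured viability, normalized to DMSO and no-cell controls.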
ATXN2 expr inh: Primary qHTS for Inhibitors of ATXN expression | Potency, µM (titrated, usually from 57 µM), hits mostly inhibitors | AID 1745845, 2022 | HEK-293 ATXN2-luciferase reporter, luminescence, 24 h | 360,000 tested, 0.72% active; note: nearly all actives have a fitted effect of over 55% in size
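ATXN2-luciferase reporter cells (luciferase flanked by upstream and downstream ATXN2 gene portions) were treated 24 h at 37 °C with compounds at up to 57 uM. SteadyGlo luminescence gave expression; GF-AFC fluorescence gave viability.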
Hits are given with their value; . = inactive; ? = inconclusive; / = no result given; ! = not confirmed by another sample; [ ] = another dose, or the depositor's remark. Calls come from the whole dose curve; as a rule, active = well fitted curve in the direction sought with a large enough effect; inconclusive = small, poorly fitted or top-dose-only effect, or another doubt; inactive = no such curve, though single readings can be large; an effect the other way counts as inactive or inconclusive.

SMILES | S2 tox | HT1080 IDH1KD tx | HepG2 tox | TGFb inhibitor | HT1080-NT tox | ATXN2 expr inh
Cc1cc(C)c(OCCCCNCc2ccccc2)c(Cl)c1 | / | 13µM | 11µM | ? | 16µM | .
Cc1nc(N)nc(N)c1-c1ccc(Cl)c(Cl)c1 | . | 0.58µM | 0.63µM | ? | ? | 7.9µM!
CCN(C(=O)Cn1c(SCc2ccccc2F)nc2cccnc21)c1ccccc1 | / | / | . | ? | / | /
O=c1c2cn[nH]c2nc(SCc2c(F)cccc2F)n1-c1ccc(Cl)cc1 | . | ? | . | 16µM! | . | .
CN(C)CCN1C(=O)c2cccc3cc(N)cc(c23)C1=O | / | / | / | / | / | 5.4µM
COCCOCC(OC)OC | . | / | / | / | / | .
CC1CCCC(NC(=O)CSc2ccc(F)cc2)C1C (stereo not drawn) | ? | . | . | . | . | /
CN1CCN(c2ccc(C(CC(N)=O)NC(=O)Cc3ccc(Br)cc3)cc2[N+](=O)[O-])CC1 (stereo not drawn) | . | . | 0.32µM | . | . | .
Cc1[nH]c2ccccc2c1CN1CCN(c2ccccn2)CC1 | . | . | . | . | . | .
C#CCOCCOCCOCCNc1nc(N2CCN(C(=O)CCCCCCCCCCNC(=O)[C@H](CCCCN)n3cc(CCO)nn3)CC2)nc(N2CCN(C(=O)CCCCCCCCCCNC(=O)[C@H](CCCCN)n3cc(CCO)nn3)CC2)n1 | ? | . | . | ? | . | .
COc1cc(O)c2c(c1)C1OC1C[C@H](O)[C@H](O)C(=O)C=CC[C@H](C)OC2=O (stereo partly drawn) | / | / | / | / | / | 6.9µM
O=S(=O)(c1ccc(F)cc1)N1CCN(c2nc(-c3cccc(Br)c3)nc3ccccc23)CC1 | / | / | . | . | / | /
C#CCOCCOCCOCCNc1nc(N2CCN(C(=O)CCCCCCCCCCNC(=O)[C@H](CCCCN)n3cc(C[C@@H](C)CC)nn3)CC2)nc(N2CCN(C(=O)CCCCCCCCCCNC(=O)[C@H](CCCCN)n3cc(C[C@@H](C)CC)nn3)CC2)n1 | 13µM | ? | 10µM | ? | ? | 22µM
O=C(O)/C=C/c1ccc([N+](=O)[O-])o1 | . | . | . | . | . | .
COc1cc(/C=N/Nc2nc3ccccc3s2)cc([N+](=O)[O-])c1O | . | . | . | . | . | /
c1ccc(N=c2nc(-c3ccccc3)n(-c3ccccc3)s2)cc1 | / | / | . | 2.8µM | / | /
Cc1ccc(C(C)C)c(OCc2ccc(C(=O)N/N=C/c3ccc(O)c(O)c3)cc2)c1 | . | ? | . | ? | . | ?
CCn1c(C(=O)OC)cc2c1ccn2-c1ccc(F)cc1 | . | ? | 13µM | . | . | .
CC(=O)OC(C)OC(=O)C(C)c1ccc(-c2ccccc2)c(F)c1 (stereo not drawn) | . | / | / | / | / | .
O=C(c1ccc2c(=O)n(-c3ccccc3)c(=O)[nH]c2c1)N1CCN(Cc2cccs2)CC1 | / | / | . | . | / | /
COc1ccc(CC(N)c2csc(NC(=O)c3cccs3)n2)cc1 (stereo not drawn) | . | . | . | 14µM | . | .
O=C(CCC(=O)Nc1ccc(Br)cc1)N/N=C/c1ccccc1O | . | 13µM | . | . | 10µM | ?
Cc1cc(O)ccc1NS(=O)(=O)c1ccc2c3c(cccc13)C(=O)N2 | . | . | . | . | . | .
COc1ccc(N2CCc3c(C)nc4c(OC)cc(OC)cc4c32)cc1 | . | 23µM | . | . | ? | .
Cc1nn(CCCC(=O)NCCc2ccc(Cl)cc2)c(=O)c2c1sc1ccccc12 | / | / | . | . | / | /
SMILES | S2 tox | HT1080 IDH1KD tx | HepG2 tox | TGFb inhibitor | HT1080-NT tox | ATXN2 expr inh
CCc1c(C2(O)CCCCC2)[nH]c2ccc(C(F)(F)F)cc12 | / | . | . | 11µM | ? | .
CC(C)C[C@H]1CN([C@@H](CC(C)C)CN2CCCC2CN2C(=S)NC[C@@H]2Cc2ccc(O)cc2)C(=S)N1CC1CCCCC1 (stereo partly drawn) | . | . | . | ? | . | .
O=C(N/N=C/c1cccc([N+](=O)[O-])c1)c1cnccn1 | . | . | . | . | . | .
CCc1ccc(-c2cc(C(=O)N/N=C/c3c[nH]c4ccccc34)[nH]n2)cc1 | ? | 3.7µM | . | ? | 5.2µM | .[11.3 µM]
CCNC(=S)NNC(=O)c1cc(-c2ccc(OCC)cc2)nc2ccccc12 | . | 5.01µM | 7.94µM | . | 3.55µM | .
CCC(=NCCc1c(C)[nH]c2ccc(OC(F)(F)F)cc12)C1=C(O)CC(c2ccccc2)CC1=O (stereo not drawn) | ? | 5.8µM | . | ? | 4.11µM | .
Cc1cccc(C(=O)NCC2Cc3cc(F)cc(-c4cnccn4)c3O2)n1 (stereo not drawn) | . | / | / | / | / | /
Cc1ccc(OCc2nc(-c3ccc(C(=O)N4CCN(c5ccccc5F)CC4)cc3)oc2C)cc1 | . | / | . | . | / | .
COc1ccc(S(=O)(=O)N2CCN(C(=O)CSC(=S)N3CCCC3)CC2)cc1 | . | . | 16µM | ? | . | /
Cc1oc(-c2ccccc2F)nc1Cn1c(SCc2cccc(Cl)c2)nc2ccncc21 | / | / | . | 18µM | / | /
CCCCNC(=S)Nc1ccc(Oc2ccccc2)cc1 | . | . | . | ? | . | .
Cc1ccc(CCNC(=O)c2sc3ncccc3c2-n2c(C)ccc2C)cc1 | ? | / | . | 11µM | / | ?
